Laboratory results published in PMC7819943, “Rice protein-binding microarrays: a tool to detect cis-acting elements near promoter regions in rice”.
In all, about 68,000 sequences were measured (“fluorescence intensity (a.u.)”: median about 9,100, highest 2% from about 16,000 on). For the sample, the highest values were picked, then their nearest neighbours and some sequences at random.

Target: OsWRKY34 (Oryza sativa, UniProt Q0JBA9 1-250)
Assay: protein-binding microarray (RPBM); PBS, 2% BSA, 51.3 ng/ul salmon testes DNA, 50 uM zinc acetate, 200 nM TF, 25 C, 1 h; high values mean tight binding
Conditions: protein: recombinant; tags: N-terminal polyhistidine and DsRed monomer fusion (pET32a); label: CyDye5-dUTP incorporated in the synthesized complementary strand; 3' TTTTT single-stranded linker to array surface; dsDNA, one strand shown
In short: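 Polyhistidine-tagged DsRed fusions of transcription factors, joined at the N-terminus, were expressed in E. coli BL21-CodonPlus and isolated on Ni–NTA. They were incubated at 200 nM for 1 h at 25 °C on a custom Agilent array, double-stranded and BSA-blocked, in PBS with 2% BSA, salmon testes DNA and 50 µM zinc acetate. The binding signal is per-feature fluorescence intensity (arbitrary units) read on an Axon 4000B scanner after washing.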

OsWRKY34, sequence (Q0JBA9 entry or part of it): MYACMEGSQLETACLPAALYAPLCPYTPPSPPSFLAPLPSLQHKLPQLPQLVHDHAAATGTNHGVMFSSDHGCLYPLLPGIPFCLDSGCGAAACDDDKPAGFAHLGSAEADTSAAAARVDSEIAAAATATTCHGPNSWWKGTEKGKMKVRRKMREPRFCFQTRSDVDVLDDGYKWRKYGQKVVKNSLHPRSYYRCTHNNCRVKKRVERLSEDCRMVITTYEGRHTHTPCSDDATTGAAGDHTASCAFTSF

Sequence | binding signal
GGAGGAGAGAGGGGTGGGGTTTGTGGTGTCGTCGTCCATGCGGAGTCACCTAGTGCAG | 11700 fluorescence intensity (a.u.)
GTGGGTTTTTTTTTTTGGTTTGTTTCTTCCTCTGGCCATTCGGAGTCACCTAGTGCAG | 19800 fluorescence intensity (a.u.)
CTGCTATGAATTATCGGTTGCTTCCGGTGTTGGGCATTGACGGAGTCACCTAGTGCAG | 12400 fluorescence intensity (a.u.)
TGCAATTCGTACTTTTTCCTACAATTAAACAGCTACATGTCGGAGTCACCTAGTGCAG | 9500 fluorescence intensity (a.u.)
GTGGGTGGGATCCAGGAAGATTTTAAGCTGACTGCTGCGGCGGAGTCACCTAGTGCAG | 8510 fluorescence intensity (a.u.)
GCATCTCCACAGTCCACACTGTGCGCGCCATTCTTATCCTCGGAGTCACCTAGTGCAG | 14100 fluorescence intensity (a.u.)
AGTACATGGGCTTTCCATAATTGGTTTATACGTGGTTATTCGGAGTCACCTAGTGCAG | 8260 fluorescence intensity (a.u.)
GGTGGTGGTGGTGGTGGTGGTGGTGTAGGAGGAGGAGGAGCGGAGTCACCTAGTGCAG | 27600 fluorescence intensity (a.u.)
GGGCCTATAACTGTAGTTCCATCACGTCTCTCTGTACGTTCGGAGTCACCTAGTGCAG | 8820 fluorescence intensity (a.u.)
GAACTTTTCCTGGATGGTGATCCTTCTTTTGGCCTTCTTTCGGAGTCACCTAGTGCAG | 10500 fluorescence intensity (a.u.)
ATAAATGACGCCGTTGATTTTTTCTCACATGTTTGACCATCGGAGTCACCTAGTGCAG | 10500 fluorescence intensity (a.u.)
GATTGGTTGAAAATGTTTCTATTCTTAATGAATATCCTATCGGAGTCACCTAGTGCAG | 8080 fluorescence intensity (a.u.)
GATAACATGTTGTAGTCTTCCAGGGGTGGGTGTTAGCTGTCGGAGTCACCTAGTGCAG | 16700 fluorescence intensity (a.u.)
TTTCTTTTCATATATTTTTGTTTATTTTCTCTCATTTCTCCGGAGTCACCTAGTGCAG | 11300 fluorescence intensity (a.u.)
CGGACCCCATACACCTCCGCCCGATTCCCGACGCAAATCCCGGAGTCACCTAGTGCAG | 9260 fluorescence intensity (a.u.)
GATATTTTGCTTGTATTGTTCGACCACTCGTCTTATTAAACGGAGTCACCTAGTGCAG | 8040 fluorescence intensity (a.u.)
AAGTGTTTTCGTTTTTTTTTCATTCGCTATTATTTTCTTTCGGAGTCACCTAGTGCAG | 9660 fluorescence intensity (a.u.)
GTCCGCTGCTTTTCTCCCTTGTCGGTTATTTTACCTCTTCCGGAGTCACCTAGTGCAG | 18900 fluorescence intensity (a.u.)
AGGTCGACGTGTATATGTTCGTCTTTCATATCTCTGCTCTCGGAGTCACCTAGTGCAG | 9640 fluorescence intensity (a.u.)
TTCGAAATATTTGACACCGTTGACTTTTTAGCACATGTTTCGGAGTCACCTAGTGCAG | 30000 fluorescence intensity (a.u.)
GAGAGAGGGGTTGGGTTTGGTTGGTGTTTGTGTGGAGATGCGGAGTCACCTAGTGCAG | 12800 fluorescence intensity (a.u.)

Sequence | binding signal
CTGATTTGCGGGTTCCACATGGATTTTATTTTTTTGTTTCCGGAGTCACCTAGTGCAG | 11400 fluorescence intensity (a.u.)
ATCTAGGATACCGTTGACTTTTCGTACTAACATTTGACGTCGGAGTCACCTAGTGCAG | 32800 fluorescence intensity (a.u.)
CATATACTCCCTCCGTTTTTTAATAGATGACGCCGTTGACCGGAGTCACCTAGTGCAG | 12300 fluorescence intensity (a.u.)
CGTAGTAATGTCTGAATTCACCGCCTTAATCCTGTCACGACGGAGTCACCTAGTGCAG | 8450 fluorescence intensity (a.u.)
CTGCTGTGTTGCACATTTTTCTGCTCTGTATACCTATAATCGGAGTCACCTAGTGCAG | 12200 fluorescence intensity (a.u.)
AGAAGGAGAAGGCGGGGAGAGGCGGGGCGGCCACGGGAGACGGAGTCACCTAGTGCAG | 12500 fluorescence intensity (a.u.)
AGCTGGCGGCTGGCGGGTGGTGGTGGTGGCTGGCGGCGGGCGGAGTCACCTAGTGCAG | 13900 fluorescence intensity (a.u.)
CTCGTGTGTCTTGCGGGCGGGTGATCTTTCCACATACAGACGGAGTCACCTAGTGCAG | 19200 fluorescence intensity (a.u.)
AAATGTTTGACACCGTTGATTTTTTAGCGCATGTTTGACCCGGAGTCACCTAGTGCAG | 8840 fluorescence intensity (a.u.)
CATGTGTTTACTGGGGTGGTTGTTGTAACAAAATTGAGTACGGAGTCACCTAGTGCAG | 9360 fluorescence intensity (a.u.)
GGTCAATTTAGGGCACACACCAAACCAGCCCTTACAACTTCGGAGTCACCTAGTGCAG | 8620 fluorescence intensity (a.u.)
AATACGGTTTGGAAGGGATCTTTTTTGGTTGGTTGCACTGCGGAGTCACCTAGTGCAG | 9650 fluorescence intensity (a.u.)
GTTTGGCCATGGTGCCGTCGTTGTCTCGTTGATGCTTAGTCGGAGTCACCTAGTGCAG | 10700 fluorescence intensity (a.u.)
GAAATGTGGGAGGGGTTTTCTTACAAATGTTATATAGACACGGAGTCACCTAGTGCAG | 13900 fluorescence intensity (a.u.)
ACTAAACTCTGCCTTCATCATATTCCCAGCTGGTAACTCTCGGAGTCACCTAGTGCAG | 10300 fluorescence intensity (a.u.)
GGGTTGGTTCCTGCCTCTCGAGTCTCAGCAAGTGTGTCACCGGAGTCACCTAGTGCAG | 11500 fluorescence intensity (a.u.)
ACCACCACCGTCTCAACTCTCTCTCAGACTGTCCGCCATGCGGAGTCACCTAGTGCAG | 8030 fluorescence intensity (a.u.)
CTCGCTTTTCTCTTTTTTGATACTGTCTCGTGGTTTCTTGCGGAGTCACCTAGTGCAG | 18400 fluorescence intensity (a.u.)
CACACACACTGCACTTCGGCTCACTCTCTCCACTGTTCTTCGGAGTCACCTAGTGCAG | 16700 fluorescence intensity (a.u.)
TCTTCTGAGTTCTTGTGTTTTCATACGTGCCAATCAAATGCGGAGTCACCTAGTGCAG | 8310 fluorescence intensity (a.u.)
CCCCTCGCCGCCCTCTCTCTCACAGTCTCACGCATCCCATCGGAGTCACCTAGTGCAG | 8440 fluorescence intensity (a.u.)

Sequence | binding signal
GTTCTGACTGTTGTGTTGTGGGTGTTTGGTTTATGAGCAGCGGAGTCACCTAGTGCAG | 8430 fluorescence intensity (a.u.)
GATGTCTCTCTTTTTTTTTTTGGTTTGGGTTGTCACTTTTCGGAGTCACCTAGTGCAG | 9400 fluorescence intensity (a.u.)
AATTCAACGCACGTCTCTTGTCCTGCACTTCTGCTATGCCCGGAGTCACCTAGTGCAG | 11000 fluorescence intensity (a.u.)
TGGGTTTTACGGTTTTACCCTCTCGGGCTTGAGGGGAGAGCGGAGTCACCTAGTGCAG | 47600 fluorescence intensity (a.u.)
ATAGTTGTTTTGCCTACCCCACCCATGCCGAAGATGGACACGGAGTCACCTAGTGCAG | 8790 fluorescence intensity (a.u.)
GAGCATCACAAGTCGCGACCTCACAGGGAGGGGCGGCGGCCGGAGTCACCTAGTGCAG | 9060 fluorescence intensity (a.u.)
TGTTGTCGTCGTCCCTCTTCCTTTCCTTTCCTTTCCTTGCCGGAGTCACCTAGTGCAG | 8870 fluorescence intensity (a.u.)
GCAACGCCGCCGTTTTCTTCGCCTCTCACAGAGACGACTCCGGAGTCACCTAGTGCAG | 9200 fluorescence intensity (a.u.)
AAAAGGCGTTTGCTTGTTTTTGCTGTGGGTTAATTCGCCTCGGAGTCACCTAGTGCAG | 8090 fluorescence intensity (a.u.)
ATTTCCCGTCCTTGTCCTAAATGAGTACTAATTTTGATTTCGGAGTCACCTAGTGCAG | 10400 fluorescence intensity (a.u.)
AATCTACAAGATATATAACTAGATGTGTGGTGGGTTGAAACGGAGTCACCTAGTGCAG | 8280 fluorescence intensity (a.u.)
GTGCGTGTAAACTTTTTTGGGGTTGTTTTGGGCGGTTACTCGGAGTCACCTAGTGCAG | 18200 fluorescence intensity (a.u.)
GGGGAGGGAAGGGATGGATCGGATGCGGGTTCGGGCGGTTCGGAGTCACCTAGTGCAG | 8910 fluorescence intensity (a.u.)
GGCGCTTTATTCAATTGGTCCGCTCTCGGTCTCCTGCACGCGGAGTCACCTAGTGCAG | 8270 fluorescence intensity (a.u.)
ACGCGGCCGCCGAGCTGGACTCCTCATCCCCAGCTTCGCTCGGAGTCACCTAGTGCAG | 8600 fluorescence intensity (a.u.)
GCGCTTCGATTTGGTTTGGTTTGATTCGGTTTGCGAGATGCGGAGTCACCTAGTGCAG | 8780 fluorescence intensity (a.u.)
TGACCACCATTGCTGCTTCTGCTTCTTCTTGTATGTATACCGGAGTCACCTAGTGCAG | 17200 fluorescence intensity (a.u.)
GCTTCCTTGTCCGATTTGGTGGTTGATTCGTGTTTTTGCTCGGAGTCACCTAGTGCAG | 9300 fluorescence intensity (a.u.)
GACTGAGCTTTGTGGGTGGGTTGGTTGGTTGGTTATACAACGGAGTCACCTAGTGCAG | 30500 fluorescence intensity (a.u.)
GACGCCGTTGATTTTTTCTCACATGTTTGACCATTCGTCTCGGAGTCACCTAGTGCAG | 18000 fluorescence intensity (a.u.)
CAGTTGGCCTGTTTGTTTGTTGGTTGTGATTAATCTGTGACGGAGTCACCTAGTGCAG | 18800 fluorescence intensity (a.u.)

Sequence | binding signal
AGCCGATCAGCTTCCAGCTCTTCATCCCAGCTTGCATCGTCGGAGTCACCTAGTGCAG | 9300 fluorescence intensity (a.u.)
TTTTTATATGTTTGGTTCTTATGAGTTCCTAAGTGTGAAACGGAGTCACCTAGTGCAG | 8230 fluorescence intensity (a.u.)
TTGATCCTTTTTCGCCGCTCACGCCGAGCTGCCCCGACAACGGAGTCACCTAGTGCAG | 8340 fluorescence intensity (a.u.)
AAGGTTCGTTTCATTTTTTTTTACTTAATTAACTATTCCTCGGAGTCACCTAGTGCAG | 8740 fluorescence intensity (a.u.)
AGTACTACTACTACTACATACAGCTGCCTTTGCTTAGCTCCGGAGTCACCTAGTGCAG | 9580 fluorescence intensity (a.u.)
TAGTGGTGGTCTTGATTCCTGACATAGCAGACGCATCTGACGGAGTCACCTAGTGCAG | 10500 fluorescence intensity (a.u.)
TACCCTTTTTTTGGGTAGGGTGGGTTGGATTTATTTATTTCGGAGTCACCTAGTGCAG | 12300 fluorescence intensity (a.u.)
GTTTGATTTGGTGAGGCGGGCGGTGTGCGCGTGGTGGTCTCGGAGTCACCTAGTGCAG | 8680 fluorescence intensity (a.u.)
CACACTGTGCACGCCATTCTTATCTTGTCTAGCTTCATCTCGGAGTCACCTAGTGCAG | 16600 fluorescence intensity (a.u.)
CTAAATTGTATTTCTATATGGACTTTGCTTTTTCTTTTTCCGGAGTCACCTAGTGCAG | 10900 fluorescence intensity (a.u.)
CACTCCGCTGCCGCCCGCCGGAAGGGGAGGGGAGGAGGGGCGGAGTCACCTAGTGCAG | 11700 fluorescence intensity (a.u.)
AGTGAACTTGGTTCTGTGGTTGCATGTATTTGGTGGAGGGCGGAGTCACCTAGTGCAG | 9170 fluorescence intensity (a.u.)
GATTCTACTGCCCCGTTGACTAATTGTCTTCGTCAGGATCCGGAGTCACCTAGTGCAG | 17900 fluorescence intensity (a.u.)
TGGAGCTGGTTTTTGGGTGGTGTTTTCTCTGTGATCGTGGCGGAGTCACCTAGTGCAG | 9760 fluorescence intensity (a.u.)
TGTGGTGCGTCTCCTCGTGCAGTTTTTGCCCTTGATTTGACGGAGTCACCTAGTGCAG | 11800 fluorescence intensity (a.u.)
CGGGGTGGGAGCAGGGGTCGCGCGGCGGGGTGCGGCCATGCGGAGTCACCTAGTGCAG | 10100 fluorescence intensity (a.u.)
GGTGTGGGGCCCACCTGCAGCCTCACATCGGCACCAGCTGCGGAGTCACCTAGTGCAG | 18600 fluorescence intensity (a.u.)
AATTACTATAACACATCTTCCTAACAAATGCACCTCAATACGGAGTCACCTAGTGCAG | 8050 fluorescence intensity (a.u.)
AACAGCCTGTTTTTGTGTGTTTTTTTCGTAAGTAATTAGTCGGAGTCACCTAGTGCAG | 8760 fluorescence intensity (a.u.)
GTCACCAGTGTCCGCCAATAATTTGCACATCTTCTCATATCGGAGTCACCTAGTGCAG | 10300 fluorescence intensity (a.u.)
AAAGTGCCGTATTTTTGTGTTTCTGTTGTAGTGGTAATTACGGAGTCACCTAGTGCAG | 12000 fluorescence intensity (a.u.)
